# Compound activity from PubChem BioAssay.
# Most compounds without a hit are left out; they make up all but 0.91% or so of the library.
# WRN helicase inh – inhibitors of human WRN helicase; 360,000 compounds, 0.46% hits; AID 651768; Q14191; Potency, µM (doses to about 114 µM), for inactives: top-dose activity change, negative = inhibition, usual class: inhibitors; WRN helicase unwinding, fluorescent forked duplex, kinetic; further: nearly all actives have a fitted effect of over 55% in size
#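 Enzyme (20 nM final) and test compound sit together 15 min at room temperature before substrate addition. Substrate is a single-forked duplex oligonucleotide (100 nM) labelled with fluorophore and quencher, with 2 mM ATP; helicase unwinding raises red fluorescence, read kinetically.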
# APEX1 inh – inhibitors of human APE1 endonuclease; AID 2517; 350,000 compounds, 0.35% hits; recombinant APE1, TAMRA/BHQ-2 abasic DNA cleavage fluorescence; P27695; Potency, µM (highest dose often 65.8 µM), for the others: at the highest dose activity change, negative = inhibition, actives largely listed as inhibitors;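 further: plate controls were vehicle for no effect and reference inhibitor for full effect; nearly all actives have a fitted effect of over 55% in size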
#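 Measures dequenching upon AP-site incision of a 5'-TAMRA/3'-BHQ-2 THF-containing duplex, 50 nM; human APE1 0.75 nM after 15 min room-temperature exposure to compound; kinetic three-point read at one-minute spacing.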
# TRb-SRC2 inh – disrupts binding of human TR beta to SRC2; TRbeta-SRC2 peptide binding, fluorescence polarization; receptor liganded with 1 µM T3; Potency, µM (top dose mostly 106 µM), for the others: at the top dose activity change, negative = inhibition, most hits filed as inhibitors; 280,000 compounds, 0.065% hits; AID 1469;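 further: plate controls were bound peptide for no effect and peptide without receptor for full effect; nearly all actives have a fitted effect of over 50% in size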
#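 Human TRb LBD (0.6 uM) plus Texas Red-labeled SRC2 peptide (20 nM), 1uM T3, 5% DMSO, 5 hr at ambient temperature. Decreased polarization (555/632 nm) flags inhibition; data normalized to free and bound peptide controls.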
# BLM helicase inh – Bloom syndrome helicase (human) inhibition; P54132; 350,000 compounds, 0.2% hits; recombinant BLM DNA unwinding, fluorescence dequenching; AID 2528; Potency, µM (highest dose often 56.1 µM), for inactives: top-dose activity change, negative = inhibition, actives largely listed as inhibitors;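 further: plate controls were vehicle for no effect and no enzyme for full effect; nearly all actives have a fitted effect of over 35% in size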
# Target sequence (P54132 whole entry, looked up): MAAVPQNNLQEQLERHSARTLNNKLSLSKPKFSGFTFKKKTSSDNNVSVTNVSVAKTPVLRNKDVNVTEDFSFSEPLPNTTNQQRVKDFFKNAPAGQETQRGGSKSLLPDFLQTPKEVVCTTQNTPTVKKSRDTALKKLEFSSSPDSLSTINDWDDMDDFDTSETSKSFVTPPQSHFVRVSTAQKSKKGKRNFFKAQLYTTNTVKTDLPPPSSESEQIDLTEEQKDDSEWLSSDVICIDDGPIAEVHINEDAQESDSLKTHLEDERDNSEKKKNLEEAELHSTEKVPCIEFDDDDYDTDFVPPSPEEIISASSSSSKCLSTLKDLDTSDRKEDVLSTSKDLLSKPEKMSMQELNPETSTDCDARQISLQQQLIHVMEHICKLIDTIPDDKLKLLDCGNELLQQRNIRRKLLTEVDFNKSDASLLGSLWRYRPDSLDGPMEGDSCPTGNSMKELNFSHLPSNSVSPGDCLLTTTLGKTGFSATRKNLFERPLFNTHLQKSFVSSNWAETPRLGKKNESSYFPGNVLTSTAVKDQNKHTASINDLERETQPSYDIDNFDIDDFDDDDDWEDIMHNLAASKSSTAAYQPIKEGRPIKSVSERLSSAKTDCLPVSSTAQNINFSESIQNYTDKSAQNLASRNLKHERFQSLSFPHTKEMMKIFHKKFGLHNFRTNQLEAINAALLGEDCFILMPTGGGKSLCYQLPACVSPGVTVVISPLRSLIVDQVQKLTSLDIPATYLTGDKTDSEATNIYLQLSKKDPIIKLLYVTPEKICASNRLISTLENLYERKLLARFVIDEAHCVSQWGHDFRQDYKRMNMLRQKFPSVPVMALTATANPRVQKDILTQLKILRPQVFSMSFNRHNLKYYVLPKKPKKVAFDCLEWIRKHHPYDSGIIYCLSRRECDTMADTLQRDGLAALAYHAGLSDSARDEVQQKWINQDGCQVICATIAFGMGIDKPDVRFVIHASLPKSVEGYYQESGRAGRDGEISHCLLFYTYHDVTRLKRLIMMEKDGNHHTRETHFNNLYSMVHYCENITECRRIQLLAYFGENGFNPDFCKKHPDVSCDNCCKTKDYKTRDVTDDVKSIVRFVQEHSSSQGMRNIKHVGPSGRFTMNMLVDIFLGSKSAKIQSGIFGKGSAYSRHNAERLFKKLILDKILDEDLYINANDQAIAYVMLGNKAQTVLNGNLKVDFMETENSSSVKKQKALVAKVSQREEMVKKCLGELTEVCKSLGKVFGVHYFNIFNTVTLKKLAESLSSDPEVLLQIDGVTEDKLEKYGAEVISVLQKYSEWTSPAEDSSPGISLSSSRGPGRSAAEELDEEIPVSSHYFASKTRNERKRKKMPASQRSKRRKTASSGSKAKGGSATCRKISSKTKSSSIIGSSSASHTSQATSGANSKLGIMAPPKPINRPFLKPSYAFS
# TexasRed fluor – Texas Red fluorescence interference in TRb-SRC2 counter-screen | TRb/SRC2 Texas Red total fluorescence interference | Potency, µM (highest dose often 106 µM), without a hit: at the highest dose fluorescence change, negative = quenching | 280,000 compounds, 0.29% hits; active means well fitted curve in either direction with a large enough effect; inconclusive means small, poorly fitted or top-dose-only effect
#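 Flags fluorescent or light-absorbing compounds by total fluorescence, S + 2P, at 555 nm excitation and 632 nm emission. Mixture: 20 nM Texas Red SRC2 peptide, 0.6 uM human TRb LBD, 1 uM T3, 5% DMSO; compound exposure 5 h at ambient temperature.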
# RECQ1 inh-1 – blocks DNA unwinding by human RECQ1; P46063; RECQ1 DNA unwinding, red fluorescence kinetic read; Potency, µM (titrated, usually from 57.3 µM), inactives show top-dose activity, negative = inhibition, hits mostly inhibitors; 240,000 compounds, 0.54% hits;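 further: plate controls were vehicle for no effect and no enzyme for full effect; nearly all actives have a fitted effect of over 30% in size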
#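 50 nM RECQ1T1 preincubated 15 min with compound in Tris pH 8.0 buffer with MgCl2, DTT, Tween-20 and 2.5 ug/ml poly(dI-dC); started with 200 nM TAMRA/BHQ-2 forked duplex and 2 mM ATP. Unwinding read as fluorescence (525/598 nm), two reads 2 h apart.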
# RECQ1 conf – confirmation of human RECQ1 helicase inhibitors; shares compounds with RECQ1 inh-1; RECQ1 helicase DNA unwinding, fluorescence; Potency, µM (doses to about 229 µM), for inactives: at the highest dose activity change, negative = inhibition, hits mostly inhibitors; 610 compounds, 28% hits; AID 2708; further: nearly all actives have a fitted effect of over 45% in size
# ADP FP counter – displaces ADP in a fluorescence polarization counter-screen for RECQ1 hits; shares compounds with RECQ1 inh-1; ADP fluorescence polarization displacement counterscreen; Potency, µM (series often up to 228 µM), for the others: at the top dose activity change, negative = inhibition, hits mostly inhibitors; 530 compounds, 27% hits; further: nearly all actives have a fitted effect of over 45% in size
# RECQ1 inh-2 – blocks human RECQ1 DNA unwinding | AID 504841 | 1,100 compounds, 15% hits | Potency, µM (series often up to 119 µM), inactives show top-dose activity, negative = inhibition, actives largely listed as inhibitors | shares compounds with RECQ1 inh-1 | recombinant RECQ1 DNA unwinding, red fluorescence; further: nearly all actives have a fitted effect of over 50% in size
# Starred values were filed as active, the others as inactive; i = inactive; ? = inconclusive; nt = no result shown; ! = not confirmed by another sample; [ ] = another dose, or the depositor's remark. Unless noted, the call rests on the fitted dose curve; in most records, active means well fitted curve in the direction sought with a large enough effect; inconclusive means small, poorly fitted or top-dose-only effect, or another doubt; inactive means no such curve, though single readings can be large; an effect the other way counts as inactive or inconclusive. Unless noted, on the % scale 0 is the no-effect control and ±100 the full control effect; potency means the concentration at half of the fitted maximal effect.
SMILES,WRN helicase inh,APEX1 inh,TRb-SRC2 inh,BLM helicase inh,TexasRed fluor,RECQ1 inh-1,RECQ1 inh-2,others
NC(=O)c1oc2ccccc2c1NC(=O)c1ccc(F)cc1,-4%,-2%,-8%,-1%,-3%,-3%,nt,
Cc1ccc(NC2=Nc3ccccc3N3C2=Nc2c(c(C)nn2-c2ccccc2)C3c2ccc(O)c(O)c2)cc1 (stereo unspecified),-18%,0%,-1%,-14%,2%,32µM*,?,
O=C1NC(=S)S/C1=C\c1ccc(SCc2ccccc2)o1,?,?,4%,-1%,-13%,?,nt,
O=C(N/N=C/c1c[nH]c2ccccc12)c1cc(-c2ccc(-c3ccccc3)cc2)n[nH]1,-4%,9%,?,-5%,-14%,-13%,nt,
O=c1oc2ccccc2c2oc3cc(O)c(O)cc3c12,45µM*,?,9%,10µM*!,-14%,25µM*,35µM*,
Fc1ccccc1N1CCN(c2ncnc3nc[nH]c23)CC1,4%,-3%,-8%,-6%,-1%,i,nt,
CC1OC2(C)OC(=N)C1(C#N)C(C#N)(C#N)C2c1ccccc1 (stereo unspecified),-20%,1%,5%,-18%,4%,3%,nt,
O=C(C1CC1)N1CCN=C1SCc1cccc(F)c1,4%,6%,-17%,3%,2%,?,?,
Cc1ccc(S(=O)(=O)NNC(=O)Nc2ccc(Cl)cc2)cc1,-10%,1%,-3%,-11%,-1%,22µM*,-18%,
COc1cccc(C2=Nn3c(nnc3-c3ccccc3OC)SC2)c1,nt,0%,0%,1%,-4%,-5%,nt,
C=CCn1c(COc2ccc(F)cc2)nnc1SCC(=O)NC(=O)NCc1ccco1,-21%[57.1 µM],?,-8%,-29%,-3%,?,?,
CCOC(=O)N1CCN(C(=O)COC(=O)c2ccccc2NCCO)CC1,-6%,4%,nt,nt,nt,nt,nt,
CCc1ccc(NC(=O)C2CCN(C(=O)N3CC(CC)Oc4ccccc43)CC2)cc1 (stereo unspecified),nt,nt,0%,-8%,-3%,nt,nt,
C#CCOCCOCCOCCNc1nc(N2CCN(C(=O)Cn3cc(CCCCN)nn3)CC2)nc(N2CCN(C(=O)Cn3cc(CC(C)O)nn3)CC2)n1 (stereo unspecified),-1%,-3%,6%,25%,0%,i,nt,
Nc1ccccc1N=c1ssnc1Cl,-3%,10%,-3%,-2%,0%,-15%,nt,
Cc1cccc(-c2nc(SCc3cc(=O)c4cccc(F)c4[nH]3)n[nH]2)c1,nt,nt,4%,-2%,-2%,nt,nt,
C=CCN(c1ccccc1C(=O)O)S(=O)(=O)c1ccc(C)cc1,-8%[57.1 µM],-1%,-7%,-3%,-6%,-14%,nt,
CC1CCCN(C(=S)SCC(=O)c2cc(Br)cc(Br)c2O)C1 (stereo unspecified),89µM*,-7%,19%[53 µM],-8%,10%[53 µM],?,-20%,
